# Source: PubChem BioAssay
# DAX1 inh-1 – inhibitors of human orphan nuclear receptor DAX1 (NR0B1); P51843; AID 504766; HEK293 Gal4-DAX1 luciferase reporter, luminescence; inhibition, % at 6.75 µM; 340,000 compounds, 0.99% hits;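 active = inhibition above the mean over all tested compounds plus 3 SD, cut at about 4.2% in these data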;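 note: 0% = DAX1-transfected cells with DMSO and 100% = empty-vector control cells with DMSO; inhibition shows as a rise in luminescence from relieved DAX1 repression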
# Target sequence (P51843 207-470 limits assumed): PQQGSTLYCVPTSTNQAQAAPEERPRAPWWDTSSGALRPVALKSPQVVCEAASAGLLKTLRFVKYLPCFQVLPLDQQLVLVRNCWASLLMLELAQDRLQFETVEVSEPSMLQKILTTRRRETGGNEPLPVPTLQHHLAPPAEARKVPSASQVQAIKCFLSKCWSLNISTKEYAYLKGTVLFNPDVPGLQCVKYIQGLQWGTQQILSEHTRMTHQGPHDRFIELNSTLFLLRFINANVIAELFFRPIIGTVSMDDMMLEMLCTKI
# hgDAF-12 ag – activates the H. glycines DAF-12 receptor ligand-binding domain; HEK293 GAL4-hgDAF12 UAS-luciferase reporter, agonist luminescence; normalized to butyrate control; activation, % at 6.8 µM; 370,000 compounds, 1.8% hits; AID 687014;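 active = activation above a cutoff set at the mean of all screened compounds plus 3 SD, cut at about 10% in these data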;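 note: 0% = DMSO wells and 100% = sodium butyrate wells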
# AHR act – activates the human aryl hydrocarbon receptor; P35869; AHR-responsive luciferase reporter cells, luminescence; activation, % at 5 µM; 320,000 compounds, 2.5% hits; in the data active = activation above about 47%;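 note: 0% = vehicle wells and 100% = reference agonist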
# ssDAF12 agonist – activators of S. stercoralis DAF-12 nuclear receptor; HEK293 ssDAF-12/GRIP1 lit1-tk-luc reporter, luminescence; % of 3 µM dafachronic acid response; activation, % at 6.8 µM; 370,000 compounds, 1% hits; AID 652126;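 active = activation above the mean over all tested compounds plus 3 SD, cut at about 0.9% in these data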;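 note: 0% = DMSO-only wells and 100% = 3 µM delta7-dafachronic acid wells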
# hcDAF12 agonist – H. contortus DAF-12 activation, primary screen; HEK293 hcDAF-12 lit1-tk-luc reporter, luminescence; 0% DMSO, 100% Δ7-dafachronic acid; activation, % at 6.8 µM; 370,000 compounds, 1.4% hits; AID 652067;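 active = activation above the mean of all tested compounds plus 3 SD, cut at about 5.5% in these data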;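 note: 100% = response to 3 µM Δ7-dafachronic acid high control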
# DAX1 inh-2 – blocks DAX1 repression of SF-1 activated StAR promoter; inhibition, % at 6.8 µM; HEK293T StAR-luciferase reporter, SF-1/DAX-1 repression relief; 370,000 compounds, 1.1% hits;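 active = inhibition above the mean over all tested compounds plus 3 SD, cut at about 3.6% in these data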;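 note: 0% = DAX-1 cells with DMSO and 100% = cells lacking DAX-1 with DMSO; higher inhibition means more luminescence from relief of DAX-1 repression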
# * marks the source's active call; other numbers are inactive results; . = no result shown. Sampled rows, rich in hits. Any-hit rate of the full collection: about 5.7%.
SMILES,DAX1 inh-1,hgDAF-12 ag,AHR act,ssDAF12 agonist,hcDAF12 agonist,DAX1 inh-2
CCOC(=O)/C=C/c1cnn(-c2ccccc2)c1,1,7,-2,0,2,2
NC1=NC2(CCCCC2)N=C(Nc2ccc(Br)cc2)N1,0,-3,72*,-1,-2,0
COc1ccc(C2=Cc3ccccc3C(CC(=O)C3CC3)N2c2ccc(-c3cc(OC)c(OC)c(OC)c3)cc2)cc1 (centres undefined),.,-1,.,-2,-2,-5
Cc1ccn2c(NCc3ccccc3)c(-c3cccs3)nc2c1,0,11*,14,-1,3,0
COc1cccc(-c2nc(N3CCCCC3C)c3ccccc3n2)c1O (centres undefined),-1,5,14,-1,4,-1
COc1ccc(CN(C)C(=O)Cc2c[nH]c3ccccc23)cc1,-1,1,15,1,6.1*,-1
O=S(=O)(NC1c2cccc3cccc(c23)C1Sc1ncccn1)c1ccccc1 (centres undefined),-1,-4,12,-1,0,-1
CC1CCCC(C)N1CCCNC(=O)c1ccc2nc(N3CCCCC3)sc2c1 (centres undefined),2,9,7,-1,2,3.8*
Cc1ccc(-c2csc(N/N=C/c3ccco3)n2)cc1,0,4,-9,-1,1,1
O=C(N1CCCC1)C(F)(F)Oc1ccc(F)cc1,-1,4,-3,-1,1,0
Cn1ncc(Cl)c1C(=O)Nc1cc(C(F)(F)F)ccc1F,0,0,78*,-1,0,0
O=C(COC(=O)CNC(=O)c1ccc(Br)o1)Nc1ccc2c(c1)OCCO2,0,-3,-1,-1,0,0
O=C1CN(S(=O)(=O)c2cccc(Br)c2)CCN1,0,-1,-1,0,-1,2
Cc1ccccc1NC(=O)COC(=O)c1ccccc1SCC(=O)N1CCCC1,4.3*,1,3,-1,-1,0
COc1ccccc1NC(=O)Cn1nnc(-c2ccccc2NC(=O)c2cc3ccccc3oc2=O)n1,2,7,16,1,14*,3
Cc1cccc(C(=O)NNC2=C(C(=O)C(F)(F)F)CCC2)c1O,1,12*,28,0,3,1
Cc1cc(/C=C2/NC(=O)N(Cc3ccccc3F)C2=O)c(C)n1-c1ccccn1,-1,5,43,1.3*,4,0
NNC(=O)c1ccc(Cn2cc(Br)cn2)o1,4.5*,3,31,-1,-1,0
O=c1[nH]c(SCc2nc3c(cnn3-c3ccccc3)c(=O)[nH]2)nc2ccccc12,0,-1,.,-1,0,0
O=C(Nc1ccc(F)c(Cl)c1)C1CCCN(c2cnccn2)C1 (centres undefined),1,0,73*,-1,0,0
O=C(Nc1ccc(F)cc1F)c1cc(-c2ccco2)on1,2,1,-8,-2,0,0
N#C/C(Cn1c[n+](NC(=O)Nc2ccccc2)cn1)=N/O,4.7*,3,-2,-1,-1,0
CCOc1ccc(NC(=O)Nc2ccccc2SC)cc1,4.5*,11*,17,-1,4,2
CC(C)(C)OC(=O)N1CCN(C(=O)c2cccnc2Cl)CC1,2,-2,0,-1,-1,0
CCCc1nc2cc(C)c(Br)c(C)n2c1Cc1ccc(OC)cc1C,.,3,.,0,3,-2
SMILES,DAX1 inh-1,hgDAF-12 ag,AHR act,ssDAF12 agonist,hcDAF12 agonist,DAX1 inh-2
COc1ccc(C(=O)OC(C)C(=O)NCC2CCCCC2)cc1S(=O)(=O)N1CCOCC1 (centres undefined),1,-2,0,-2,-1,-2
CCc1cccc(C)c1NC(=O)Nc1ccc2c(c1)OCO2,0,0,27,-2,-1,0
Cc1ccc(C)c(-c2cc(C(=O)Nc3sc(C)c(C)c3C(N)=O)c3ccccc3n2)c1,-2,3,28,-2,-1,-1
CC(/C=C/c1ccc2c(c1)OCO2)=N\NC(=O)c1ccccc1,3,8,13,-1,2,1
Cc1ccc(NC(=O)c2ccc(S(=O)(=O)NCc3cccnc3)cc2)c(C)c1,-1,3,4,-1,-1,0
C=CCc1cc(C)cc(C)c1OCCn1cncn1,0,-3,59*,-1,-1,0
Cc1ccc(NC(=O)C2(S(=O)(=O)c3ccc(Cl)cc3)CC2)cc1,2,-4,2,-1,-3,0
Cc1csc(NC(=O)c2sccc2C)n1,3,12*,6,0,5,2
Cc1cc2nc(-c3ccc(SCC(=O)NC(C)C)nc3)[nH]c2cc1C,.,.,78*,.,.,.
CN(C)c1ccc(Cl)cc1N,5.3*,0,2,-1,0,-1
COc1cc(CNCCc2ccccc2)cc(Br)c1OCC(=O)Nc1ccccc1C,4.3*,1,1,0,-2,1
COc1ccc(C(=O)C2CCN(C(=O)c3ccc(C)cc3)CC2)cc1,-2,-4,1,-2,-3,-2
NC(=O)C1(N2CCCCC2)CCN(S(=O)(=O)c2cc(Cl)ccc2Cl)CC1,4.6*,-1,5,0,2,1
Cc1ccc(-n2[nH]c(C)c(C=Nc3ccc(Br)cn3)c2=O)cc1,1,0,71*,-1,0,1
O=C(CSc1nc2c([nH]c3ccccc32)c(=O)n1-c1ccccc1)N1CCOCC1,0,3,7,-1,6.0*,0
COc1ccc(NC(=O)c2cccnc2SC)cc1S(=O)(=O)N1CCCCC1,1,-1,6,-1,0,-1
CN1C(=O)CCC(CCC(=O)O)(c2ccccc2O)C1=O (centres undefined),0,-1,-1,-1,-1,0
O=C(CN1C(=O)NC2(CCCCC2)C1=O)NCc1ccc2c(c1)OCO2,7.2*,1,1,-2,-1,-1
O=c1cc(-c2ccc(O)cc2)oc2ccc3ccccc3c12,-4,-12,-4,-2,-3,-4
COc1ccc(/C=N\Nc2ncc(F)c(N3CCOCC3)n2)cc1OC,-4,-1,59*,-1,0,-1
O=S(=O)(Cc1noc(-c2ccccc2Cl)n1)c1ccccn1,4.9*,7,1,1,2,1
Clc1ccccc1CSc1nc2ccncc2[nH]1,-1,12*,34,0,4,3
CCN(CC)C(=O)CSc1nnc(-c2cccs2)n1Cc1ccco1,-1,1,1,-1,-1,0
Cc1ccc(C)c(/C=N/n2cc(-c3ccccc3)[nH]c2=S)c1,-1,-2,62*,-1,6,-1
Cc1sc2nc(CSc3nnnn3-c3ccc(Cl)cc3)[nH]c(=O)c2c1C,1,0,51*,-1,-1,0
